# Shown are actives, neighbours in structure and some others; about 9.3% of the full set was active somewhere.
# FLuc counter = counter-screen for miR-21 project: firefly luciferase inhibitors or activators | P08659 | purified FLuc, Km substrates, luminescence inhibition | Potency, µM (series often up to 57.5 µM), for the others: at the highest dose activity change, negative = inhibition, actives largely listed as inhibitors | 360,000 tested, 6.9% active | AID 588342;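 further: plate controls were vehicle for no effect and reference inhibitor for full effect; nearly all actives have a fitted effect of over 55% in size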
# Target sequence (P08659 whole entry, looked up): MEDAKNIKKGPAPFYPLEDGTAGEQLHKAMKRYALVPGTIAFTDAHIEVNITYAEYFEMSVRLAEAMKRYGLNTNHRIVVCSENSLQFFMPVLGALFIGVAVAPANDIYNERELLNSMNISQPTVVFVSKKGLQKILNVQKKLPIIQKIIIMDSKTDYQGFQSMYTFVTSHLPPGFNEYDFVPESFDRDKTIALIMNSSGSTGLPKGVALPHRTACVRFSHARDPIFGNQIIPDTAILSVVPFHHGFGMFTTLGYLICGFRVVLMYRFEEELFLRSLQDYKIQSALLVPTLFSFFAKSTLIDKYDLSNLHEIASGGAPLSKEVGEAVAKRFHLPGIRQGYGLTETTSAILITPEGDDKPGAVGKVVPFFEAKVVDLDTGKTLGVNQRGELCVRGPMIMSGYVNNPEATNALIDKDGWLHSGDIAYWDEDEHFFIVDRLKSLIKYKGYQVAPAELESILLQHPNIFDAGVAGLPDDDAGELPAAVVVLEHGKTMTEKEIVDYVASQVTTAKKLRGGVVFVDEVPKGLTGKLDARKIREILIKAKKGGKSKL
#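 Biochemical qHTS of compounds, final roughly 60 µM downward over six points, against 10 nM purified firefly luciferase using Km concentrations of substrates (10 uM D-luciferin, 10 uM ATP) in Tris acetate pH 7.5 buffer; luminescence output.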
# NPC1 promoter act = activates the NPC1 promoter; Huh7 NPC1 promoter luciferase reporter, 24 h; Potency, µM (series often up to 9.22 µM), for inactives: top-dose activation, most hits filed as activators; 320,000 tested, 2.4% active; AID 485313; further: % of control where 0% means no effect; nearly all actives have a fitted effect of over 60% in size
#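 Cells: Huh7 expressing luciferase under the NPC1 promoter, 1500/well. Seeded 2 h, compound added, incubated 24 h at 37 °C. Luciferase reagent, 10 min ambient, then luminescence.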
# ELG1 genotoxic = genotoxicity induction in ELG1-luciferase HEK293T cells | HEK293T ELG1-luciferase reporter, luminescence, 16 h | Potency, µM (series often up to 46 µM), inactives show top-dose activity change, positive = activation, actives largely listed as activators | 330,000 tested, 1.3% active | AID 504466; further: % of control where 0% means no effect; nearly all actives have a fitted effect of over 60% in size
#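 DMSO vehicle served as control against compound-treated ELG1-luciferase HEK293T cells; exposure lasted 16 hr at 37 °C and 5% CO2, followed by ONE-Glo luminescence detection after 30 min.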
# Rab9 prom act = Rab9 promoter activation | AID 485297 | 320,000 tested, 2.8% active | Huh7 Rab9 promoter-luciferase reporter, luminescence, 24 h | Potency, µM (top dose mostly 9.22 µM), inactives show at the highest dose activation, negative = inhibition, most hits filed as activators; further: % of control where 0% means no effect; nearly all actives have a fitted effect of over 60% in size
#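 Luciferase signal after 10 min detection reagent at ambient indicates Rab9 promoter upregulation; stably transfected Huh7 cells were treated 24 h with compound in DMSO at 37 °C, 5% CO2.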
# ELG1 repair inh = inhibitors of ELG1-dependent DNA repair in HEK293T cells; HEK293T ELG1-luciferase reporter, luminescence, 16 h; DNA damage induced by 5-fluorouridine; Potency, µM (series often up to 46.1 µM), for inactives: at the top dose activity change, negative = inhibition, actives largely listed as inhibitors; 330,000 tested, 2.3% active; AID 504467; further: on the % scale 0 is the no-effect control and ±100 the full control effect; nearly all actives have a fitted effect of over 55% in size
#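 Quantitative HTS, concentration-response format. 2,000 cells/well co-treated with 5-fluorouridine and compound, 16 hr in 5% CO2 at 37 °C; ONE-Glo luminescence read after 30 min.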
# SMN2 splice enh = increases expression of the SMN2 splice variant; Potency, µM (top dose mostly 46.1 µM), for the others: at the highest dose activity change, positive = activation, usual class: activators; AID 1458; 210,000 tested, 2.8% active; HEK293 SMN2-luciferase splicing reporter, luminescence, 30-36 h; further: % of control where 0% means no effect; nearly all actives have a fitted effect of over 55% in size
#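 HEK293 cells carry an SMN2 […]–luciferase reporter in which exon 7 inclusion puts luciferase in frame. Cells were plated 10-12 h before compound addition, then incubated 30-36 h at 37C. ONE-Glo luminescence was read; sodium butyrate at 4.5 mM final served as control.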
# An asterisk follows results filed as active; ? = inconclusive; / = no result shown; [ ] = another dose, or the depositor's remark. The call rests on the fitted dose curve; in most records, active means well fitted curve in the direction sought with a large enough effect; inconclusive means small, poorly fitted or top-dose-only effect, or another doubt; inactive means no such curve, though single readings can be large; an effect the other way counts as inactive or inconclusive. Potency means the concentration at half of the fitted maximal effect.
SMILES,FLuc counter,NPC1 promoter act,ELG1 genotoxic,Rab9 prom act,ELG1 repair inh,SMN2 splice enh
O=C(O)CSc1n[nH]c(=O)[nH]c1=O,/,/,/,/,/,-8.7%[9.22 µM]
CS(=O)(=O)c1cccc(C(=O)Nc2ccc3c(c2)OCCCO3)c1,15.1µM*,?,?,3.55µM*,?,/
O=C(COc1ccc2ccccc2c1)Nc1nccs1,0.601µM*,0.501µM*,?,0.355µM*,?,/
Cc1cc(OCC(=O)NCc2ccncc2)ccc1Cl,-1.5%,0.6%,-1.2%,-3.3%,7.9%,/
CCCn1c(SCC(=O)Nc2ccccc2Cl)n[nH]c1=O,0.2%,-0.1%,1.1%,0.0%,11.0%,/
CC(=O)N1c2ccc(S(=O)(=O)N(C)CC(=O)Nc3ccccc3C)cc2CC1C (configuration not stated),0.3%,1.0%,-7.3%,-2.4%,16.4µM*,/
CN(C)S(=O)(=O)Oc1cccc(C(=O)Nc2cccc(Cl)c2)c1,13.5µM*,?,0.2%,?,?,?
COc1ccc(-c2[nH]ncc2CN2CCC(N3CCSCC3)CC2)cc1F,4.9%,-3.4%,0.3%,-1.8%,12.2%,/
Cc1ccc(NC(=O)C2=C(O)c3sccc3N(C)S2(=O)=O)cc1,8.49µM*,6.0%,5.0%,19.5%,?,?
COc1ccc(NC2=C(Cl)C(=O)N(CCc3ccccc3)C2=O)cc1,2.69µM*,6.0%,7.9%,0.0%,12.0%,15.8µM*
CCOC(=O)c1cnc(SCCc2ccccc2)nc1N,3.01µM*,3.16µM*,?,1.58µM*,?,12.6µM*
COc1cccc(CNc2ncnc3ccc(-c4c(C)noc4C)cc23)c1,2.6%,-4.9%,?,-2.4%,24.1%,/
Cc1cc2c(cc1S(=O)(=O)N1CCCC1)n(C)c(=O)c(=O)n2C,5.9%,1.1%,0.8%,0.1%,0.5%,/
Cc1cc(N2CCN(C(=O)c3ccco3)CC2)n2nc(-c3cccc(Cl)c3)cc2n1,4.5%,-2.1%,-53.2%,-8.7%,13µM*,-30.6%
COc1ccc2o/c(=N/NC(=O)c3cccs3)c(C(N)=O)cc2c1,?,?,14.4%,?,?,14.1µM*
Cc1cccc(NCCC(=O)c2ccc([N+](=O)[O-])cc2)c1C,-2.8%,-0.4%,-4.8%,19.6%,-16.1%,15.9%
CN(C(=O)CSc1nc2ccccc2n1Cc1cccc(C(F)(F)F)c1)c1ccccc1,-8.4%,/,/,/,/,/
CCc1ccc(C(=O)COC(=O)c2cncc(Br)c2)cc1,15.1µM*,-4.1%,-4.7%,-6.9%,?,-18.5%
CCOc1cc(/C=C2\NC(=S)N(c3c(C)n(C)n(-c4ccccc4)c3=O)C2=O)ccc1O,-0.9%,-4.0%,2.1%,-5.0%,-0.8%,3.0%
Nc1cc(-c2ccc(Br)cc2)nn1Cc1ccccc1,16.9µM*,-10.0%,6.7%,-16.6%,?,/
COCCN(C(=O)CSc1nnc(-c2ccccc2C)n1C)c1c(N)n(Cc2ccccc2)c(=O)[nH]c1=O,-2.6%,-6.5%,-1.7%,2.9%,-17.9%,13.9%
Cc1ccc(N2CCN(C(=O)c3c4c(nc5ccccc35)C(=O)N(C3CCCCC3)C4)CC2)c(C)c1,6.3%,/,/,/,/,/
COc1ccc(OC)c(C2=Nn3c(nnc3-c3cc(OC)c(OC)c(OC)c3)SC2)c1,3.6%,-2.9%,-6.6%,7.4%,?,2.5%
COc1cc(Cl)c(C)cc1NC(=O)c1ccc(S(C)(=O)=O)cc1,-5.6%,-6.4%,3.0%,-1.9%,-1.6%,-8.7%
Nc1nc(-c2ccccc2)cc(N2CCCCC2)n1,3.6%,-2.6%,2.1%,-6.0%,-19.0%,5.9%
SMILES,FLuc counter,NPC1 promoter act,ELG1 genotoxic,Rab9 prom act,ELG1 repair inh,SMN2 splice enh
CC(C)CCCC(C)NC(=O)c1cc(S(=O)(=O)N2CCCCC2)ccc1N1CCOCC1 (configuration not stated),-1.2%,-8.4%,-4.8%,-0.8%,11.2µM*,/
O=C(Nc1ccc(N2CCN(C(=O)c3ccc(Cl)cc3)CC2)cc1)c1ccc(Br)o1,-1.8%,7.0%,-7.4%,-6.3%,20.6µM*,-89.5%
Cc1csc(NC(=O)c2nc(-c3ccccc3)n(-c3ccccc3)n2)n1,-2.1%,-1.9%,-6.5%,-4.2%,14.6µM*,-6.3%
Cc1c(-c2ccccc2)oc2c(C(=O)OCC(=O)Nc3ccc(F)cc3)cccc2c1=O,-3.3%,4.9%,-6.0%,1.2%,10.3µM*,-15.1%
O=C(O)CCn1c(-c2ccccc2)cc2ccccc21,-4.6%,-1.9%,-0.3%,13.5%,17.6%,/
Nc1nc2sc3c(c2cc1C(=O)NCC(=O)O)CCCC3,0.953µM*,-0.4%,-2.7%,-15.8%,-28.3%,/
Fc1ccc(Oc2cnns2)cc1,-2.1%,-1.2%,0.5%,0.6%,9.1%,-2.2%
O=C(NNC(=O)c1cc(-c2ccc(Cl)cc2Cl)nc2ccccc12)Nc1ccccc1,6.75µM*,-5.6%,3.0%,-4.3%,?,-2.4%
O=C(CC1NCCNC1=O)Nc1cccc(F)c1 (configuration not stated),0.5%,/,/,/,/,10.3%
O=C(/C=C/c1cccc(F)c1)Nc1cc(S(=O)(=O)N2CCOCC2)ccc1N1CCCC1,-1.5%,-2.6%,-0.7%,2.1%,-11.0%,1.8%
O=C(Nc1ccc(S(=O)(=O)N2CCCCC2)cc1)c1ccccc1F,5.0%,-8.4%,-9.4%,-3.7%,0.5%,/
COc1ccc(/C=N/NC(=O)c2cc(-c3ccccc3)nc3ccccc23)c(C(=O)O)c1OC,7.57µM*,2.5%,3.3%,3.2%,14.0%,/
Cc1ccnc(NC(=O)CCC(=O)c2cccs2)c1,0.338µM*,?,?,?,?,/
CCN(CC)c1ccc(/C=N/NC(=O)CNC(=O)/C=C/c2ccco2)cc1,23.9µM*,-1.5%,1.6%,-0.8%,?,/
Cc1ccc(Nc2nc(Nc3ccc(C)c(C)c3)nc(N3CCOCC3)n2)cc1C,-2.4%,/,/,/,/,3.0%
CCOC(=O)c1cc(-c2ccc(N)cc2)sc1N,15.1µM*,2.82µM*,7.31µM*,2.24µM*,?,11.2µM*
COc1ccc(NC(=O)Cc2coc3ccc4ccccc4c23)cc1S(=O)(=O)N1CCOCC1,13.5µM*,-4.3%,0.4%,-5.4%,?,-17.3%
CC(=O)Nc1ccc(NC(=O)CSc2nnc(NC(=O)C3CC(=O)N(c4ccc(F)cc4)C3)s2)cc1 (configuration not stated),-1.8%,2.9%,6.8%,-0.8%,-2.5%,/
CC(=O)N(C)c1nc(-c2ccc(Cl)cc2)cs1,?,?,4.4%,3.55µM*,?,-7.3%
O=C(NCCOc1ccccc1Cl)c1ncn[nH]1,?,23.4%,?,?,?,/
